Experimental data as given in PubChem BioAssay.
Calls of active or inactive are those of the source. Unless noted, the rule behind the calls is not given here.

Columns and labels:
[1] = HepG2 liver cancer cell viability effects, profiling panel, resazurin fluorescence, 24 h, PK04 Diversity Set (AID 1172); conditions: higher = more signal
[2] = basal S. cerevisiae growth modulation, no modifier, primary screen, OD600, strain BY4716, 24 h, basal condition (AID 1173); conditions: OD600, 24 h, higher = more signal, called active from +8 up or from −8 down
[3] = MM1S myeloma cell viability, profiling panel, resazurin fluorescence, basal, 24 h, PK04 Diversity Set (AID 1174); conditions: higher = more signal, called active from +8 up or from −8 down;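 note: MM1S multiple myeloma cell line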
[4] = target: Dihydroorotate dehydrogenase (quinone), mitochondrial (Plasmodium falciparum (isolate 3D7)) (UniProt Q08210); experiment: PfDHODH enzyme inhibitors, primary screen, biochemical, C-terminal His tag, absorbance 600 nm (AID 1175); conditions: DCIP absorbance 600 nm, higher = more signal, called active from +8 up or from −8 down;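 note: recombinant parasite enzyme with a five histidine tag at its C terminus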
Dihydroorotate dehydrogenase (quinone), mitochondrial (Plasmodium falciparum (isolate 3D7)), sequence (Q08210 whole entry, looked up): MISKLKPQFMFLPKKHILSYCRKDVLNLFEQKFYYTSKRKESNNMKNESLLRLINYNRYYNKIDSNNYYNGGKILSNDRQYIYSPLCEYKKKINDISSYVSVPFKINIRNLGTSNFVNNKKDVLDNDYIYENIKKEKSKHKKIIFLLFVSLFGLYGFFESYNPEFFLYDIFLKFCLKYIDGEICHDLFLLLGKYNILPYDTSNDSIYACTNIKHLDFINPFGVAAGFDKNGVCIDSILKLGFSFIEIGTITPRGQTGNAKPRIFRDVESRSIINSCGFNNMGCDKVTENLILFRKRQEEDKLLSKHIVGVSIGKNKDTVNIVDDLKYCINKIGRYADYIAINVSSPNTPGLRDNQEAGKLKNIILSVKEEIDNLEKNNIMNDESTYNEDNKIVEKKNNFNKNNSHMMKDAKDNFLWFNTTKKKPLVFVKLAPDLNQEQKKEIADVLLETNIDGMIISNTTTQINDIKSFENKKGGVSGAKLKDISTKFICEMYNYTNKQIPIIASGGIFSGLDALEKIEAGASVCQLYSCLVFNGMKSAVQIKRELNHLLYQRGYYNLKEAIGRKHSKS

[5] = P. aeruginosa biofilm formation inhibitors, primary screen, strain PAO1, LB-PBS medium, absorbance 600 nm (AID 1176); conditions: P. aeruginosa PAO1 growth/biofilm, A600, 12 h; higher = more signal
[6] = S. cerevisiae RM11-1a growth modifiers, primary screen, strain RM11-1a, OD600, basal, 24 h (AID 1177); conditions: OD600, 24 h, higher = more signal, called active from +8 up or from −8 down;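 note: cultures grown under basal conditions with no added stressor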
[7] = E. coli acrAB mutant growth effects, primary screen, E. coli filamentation inducers, strain DRC39, OD650, 24 h (AID 1178); conditions: higher = more signal, called active from +8 up or from −8 down;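 note: growth measured as culture turbidity by optical density at 650 nm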
[8] = E. coli acrAB mutant growth effects, primary screen, E. coli filamentation inducers, strain DRC39, OD650, 48 h (AID 1179);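 note: screen aims at cell division blockers that make cells filament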; conditions: E. coli DRC39 delta-acrAB growth, higher = more signal, called active from +8 up or from −8 down
[9] = RPMI8226 myeloma cell viability, profiling panel, resazurin fluorescence, basal, 24 h, PK04 Diversity Set (AID 1180); conditions: higher = more signal;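 note: RPMI8826 multiple myeloma cell line at 5000 cells per well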
[10] = target: E3 ubiquitin-protein ligase XIAP (Homo sapiens) (UniProt P98170); experiment: XIAP binders, primary screen, biophysical, small-molecule microarray, fluorescence 635 nm (AID 1181); conditions: small-molecule microarray binding, higher = more signal;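 note: score merges 667 nm emission and signal to noise over triplicate slides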
E3 ubiquitin-protein ligase XIAP (Homo sapiens), sequence (P98170 whole entry, looked up): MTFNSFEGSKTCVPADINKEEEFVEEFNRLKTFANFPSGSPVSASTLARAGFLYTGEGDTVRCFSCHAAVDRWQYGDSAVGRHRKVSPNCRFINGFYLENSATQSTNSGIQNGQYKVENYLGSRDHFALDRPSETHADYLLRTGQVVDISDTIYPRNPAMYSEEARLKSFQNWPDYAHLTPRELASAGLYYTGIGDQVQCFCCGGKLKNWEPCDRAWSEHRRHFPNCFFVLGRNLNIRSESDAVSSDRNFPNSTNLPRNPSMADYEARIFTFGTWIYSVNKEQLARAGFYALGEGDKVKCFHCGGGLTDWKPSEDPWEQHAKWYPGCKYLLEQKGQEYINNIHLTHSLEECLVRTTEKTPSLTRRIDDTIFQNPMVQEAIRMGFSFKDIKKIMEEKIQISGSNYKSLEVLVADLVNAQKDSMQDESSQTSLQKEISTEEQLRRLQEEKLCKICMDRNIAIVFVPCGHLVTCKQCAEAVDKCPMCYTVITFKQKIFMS

[11] = system: XIP peptide (Xip251-270) binding; experiment: small-molecule binders of XIP peptide, primary screen, biochemical, small-molecule microarray, fluorescence 635/667 nm, 0.1 µg/mL protein (AID 1182); conditions: fluorescent protein binding, 635 nm, higher = more signal, called active from +8 up or from −8 down
XIP peptide (Xip251-270) = experiment: small-molecule binders of XIP peptide, primary screen, biochemical, small-molecule microarray, fluorescence 635/667 nm, 0.5 µg/mL protein (AID 1183); conditions: small-molecule microarray binding, fluorescence 635 nm; higher = more signal
[12] = Plasmodium falciparum growth inhibition, primary screen, strain 3D7, DAPI fluorescence, 100 nL (AID 1184);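 note: parasites grown inside human red blood cells in medium with human serum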; conditions: P. falciparum 3D7 growth, 3 d, higher = more signal
[13] = target: Homeobox protein Hox-A13 (Mus musculus) (UniProt Q62424); experiment: inhibitors of HoxA13-DNA binding, primary screen, biochemical, fluorescence polarization, labeled oligonucleotide (AID 1185); conditions: 15 min, higher = more signal, called active from +8 up or from −8 down
Homeobox protein Hox-A13 (Mus musculus), sequence (Q62424 whole entry, looked up): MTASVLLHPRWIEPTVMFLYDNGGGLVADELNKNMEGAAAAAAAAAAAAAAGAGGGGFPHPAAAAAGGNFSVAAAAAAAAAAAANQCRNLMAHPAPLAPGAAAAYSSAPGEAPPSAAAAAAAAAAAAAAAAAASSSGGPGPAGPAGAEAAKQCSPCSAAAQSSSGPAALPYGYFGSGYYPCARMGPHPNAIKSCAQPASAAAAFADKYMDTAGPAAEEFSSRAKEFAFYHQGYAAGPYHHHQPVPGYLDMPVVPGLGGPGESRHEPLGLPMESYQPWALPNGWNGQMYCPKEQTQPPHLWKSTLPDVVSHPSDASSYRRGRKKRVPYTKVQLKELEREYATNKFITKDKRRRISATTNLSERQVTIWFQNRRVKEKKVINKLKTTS

[14] = inhibitors of hydroxyurea-induced Chk1 phosphorylation, primary screen, imaging, HeLa, phospho-Chk1 antibody, percent positive cells (AID 1186); conditions: hydroxyurea-induced phospho-Chk1 immunofluorescence imaging, higher = more signal
[15] = inhibitors of hydroxyurea-induced Chk1 phosphorylation, primary screen, imaging, HeLa, phospho-Chk1 nuclear intensity (AID 1187); conditions: hydroxyurea-induced phospho-Chk1 immunofluorescence imaging, higher = more signal

Row | Structure (SMILES) | z-score [1] | z-score [2] | z-score [3] | composite z-score [4] | z-score [5] | z-score [6] | z-score [7] | z-score [8] | z-score [9] | composite z-score [10] | composite z-score [11] | composite z-score (XIP peptide (Xip251-270)) | z-score [12] | z-score [13] | z-score [14] | z-score [15]
1 | CCOC(=O)C[C@H]1[C@H](OC(=O)c2ccccc2-c2ccccc2)[C@@H](NC(=O)CC(C)C)c2cc(OCCCO)ccc2N1C(=O)Cc1ccc(OC)cc1 | -0.211 | -0.184 (inactive) | 0.0683 (inactive) | 0.712 (inactive) | -0.165 (inactive) | -0.0992 (inactive) | -0.234 (inactive) | -0.488 (inactive) | 0.456 | -0.135 | -0.245 (inactive) | -0.328 | -0.106 | -5.17 (inactive) | 0.34 (inactive) | 0.524 (inactive)
2 | CC1(C)[C@@H]2CC(C(O)C3C=CC4C(=O)N(Cc5ccccc5)C(=O)C4N3n3cnnc3)=C[C@H]1C2 (some centres undefined) | 0.883 | 1.22 (inactive) | -0.12 (inactive) | 0.525 (inactive) | -0.445 (inactive) | 1.29 (inactive) | -0.539 (inactive) | 0.102 (inactive) | -0.192 | 0.136 | 0.902 (inactive) | -0.0686 | -0.101 | -3.19 (inactive) | 0.338 (inactive) | -0.115 (inactive)
3 | CCOC(=O)C[C@H]1[C@H](OC(=O)c2ccc(C(=O)c3ccccc3)cc2)[C@@H](NC(=O)c2ccc3ccccc3n2)c2cc(OCCCO)ccc2N1C(=O)c1ccccc1 | -0.0237 | 0.854 (inactive) | -0.266 (inactive) | -0.203 (inactive) | 0.0186 (inactive) | -0.0492 (inactive) | -0.28 (inactive) | -0.211 (inactive) | -0.999 | -0.0326 | -0.021 (inactive) | 0.545 | -0.894 | -1.37 (inactive) | 0.645 (inactive) | 0.334 (inactive)
4 | Cc1ccc(N2C(=O)c3ccccc3[C@@H](C(=O)NC3CC3)[C@@H]2c2ccc(CO)cc2)nc1 | -0.0178 | -0.625 (inactive) | 0.584 (inactive) | -0.162 (inactive) | 0.0714 (inactive) | -0.155 (inactive) | 0.659 (inactive) | 0.188 (inactive) | 0.154 | -0.128 | -1.49 (inactive) | -0.0549 | -0.651 | -1.95 (inactive) | -0.0109 (inactive) | -0.28 (inactive)
5 | CCCC=C(CCC)[C@@H](NC(=O)c1cccs1)c1ccc(C(F)(F)F)cc1 | 0.74 | 0.872 (inactive) | 0.116 (inactive) | -4.81 (inactive) | 1.69 (inactive) | 0.196 (inactive) | 0.224 (inactive) | -0.262 (inactive) | 0.455 | 0.309 | 0.0798 (inactive) | 0.477 | -1.65 | -2.14 (inactive) | 0.247 (inactive) | 0.201 (inactive)
6 | Cc1ccc([C@@H]2C[C@@H](Sc3ccccc3)[C@H](C(=O)O)CN2S(=O)(=O)c2ccc(C)cc2)cc1 | 0.391 | -1.58 (inactive) | -1.48 (inactive) | -0.351 (inactive) | 0.657 (inactive) | 0.455 (inactive) | -0.634 (inactive) | -0.518 (inactive) | -0.738 | 0.312 | 0.571 (inactive) | 0.8 | -0.706 | -7.26 (inactive) | 0.57 (inactive) | 0.498 (inactive)
7 | NC(=O)NCC#Cc1ccc2c(c1)[C@]1(C(=O)N2)[C@H](c2ccccc2OCCO)N2[C@H](c3ccccc3)[C@H](c3ccccc3)OC(=O)[C@H]2[C@@H]1C(=O)Nc1nc2ccccc2s1 | 0.851 | 1.21 (inactive) | 0.528 (inactive) | -1.12 (inactive) | 2.29 (inactive) | 2.16 (inactive) | 0.525 (inactive) | 0.24 (inactive) | 0.744 | -0.102 | 0.213 (inactive) | 0.324 | -1.89 | 1.61 (inactive) | 0.164 (inactive) | 0.212 (inactive)
8 | C=CC[C@]1(C(=O)NCc2ccccc2)N=C(c2ccc(OCCCO)cc2)O[C@H]1c1ccccc1N=[N+]=[N-] | -0.0155 | -0.737 (inactive) | -1.93 (inactive) | 1.52 (inactive) | 1.39 (inactive) | 0.599 (inactive) | 0.498 (inactive) | -0.822 (inactive) | -1.31 | 0.0623 | 0.525 (inactive) | 0.699 | -2.18 | -1.87 (inactive) | -0.22 (inactive) | 0.148 (inactive)
9 | O=C(c1ccccc1)N1Cc2ccccc2C[C@@]2(COC(c3ccc(OCCCO)cc3)=N2)C1=O | 1.05 | -0.264 (inactive) | 0.26 (inactive) | 0.574 (inactive) | 0.248 (inactive) | 2.02 (inactive) | -0.0674 (inactive) | -0.564 (inactive) | 0.263 | -0.231 | 1.45 (inactive) | 0.751 | -2.26 | -4.77 (inactive) | -0.221 (inactive) | 0.159 (inactive)
